Source: PubChem BioAssay (EPA / NIEHS)
Results filed as inconclusive are left out. Active and inactive are the calls of the source. The calls were made as follows, unless noted: active = hit-call score of the fitted dose curve at least 0.9, where 1 is the maximum; inactive = score below 0.9.

Experiments:
[1] = biological target: human Vitamin D Receptor (VDR), VDR (gene 7421) (UniProt P11473); assay: ATG_VDR_TRANS: Attagene TRANS-FACTORIAL HepG2 Assay for human Vitamin D Receptor (VDR) (AID 2283022; active = hit-call score of the fitted dose curve at least 0.9, where 1 is the maximum)
Sequence of human Vitamin D Receptor (VDR), VDR (gene 7421) (P11473 whole entry, looked up, the tested form may be a part): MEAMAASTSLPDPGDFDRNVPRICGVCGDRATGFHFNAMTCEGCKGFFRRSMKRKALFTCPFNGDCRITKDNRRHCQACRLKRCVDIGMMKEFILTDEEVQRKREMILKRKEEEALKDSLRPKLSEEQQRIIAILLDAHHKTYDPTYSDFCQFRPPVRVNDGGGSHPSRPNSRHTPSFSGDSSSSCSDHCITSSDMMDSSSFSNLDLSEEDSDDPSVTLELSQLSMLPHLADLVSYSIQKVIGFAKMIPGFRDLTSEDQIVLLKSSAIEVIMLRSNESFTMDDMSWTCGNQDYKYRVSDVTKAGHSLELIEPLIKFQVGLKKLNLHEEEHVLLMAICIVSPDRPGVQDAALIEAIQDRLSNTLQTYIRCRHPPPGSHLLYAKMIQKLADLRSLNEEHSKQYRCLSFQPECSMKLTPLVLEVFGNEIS
Method in brief: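 Fluorescence of labelled reporter cDNA fragments, resolved by capillary electrophoresis, gives mRNA induction after 24 h treatment of HepG2 cells carrying transfected Gal4-fusion reporter units. Activity is fitted in the positive direction with DMSO as baseline.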

[2] = BSK_3C_SRB: Viability Assessment in the BioMAP Diversity Plus: 3C Assay (AID 2283023); conditions: primary human endothelial cells (HUVEC);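 also: fitted both ways against DMSO so a hit may be signal rise or drop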
Method in brief: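 Cells were dosed with chemical, cultured 24 h, fixed with 10% TCA, stained with 0.1% SRB and read at 560 nm. Human umbilical vein endothelium was used; DMSO served as negative control and baseline.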

[3] = read-out: Matrix Metallopeptidase 1 (MMP1), MMP1 (gene 4312); assay: BSK_BE3C_MMP1: BioMAP Diversity Plus: BE3C Assay for Matrix Metallopeptidase 1 (MMP1) Biomarker Activity (AID 2283024); conditions: primary human bronchial epithelial cells; actives raise or lower the signal
Method in brief: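 Human bronchial epithelial cells (BE3C system) exposed to compound for 24 h; MMP1 then quantified by ELISA. Activity was fitted in both directions relative to DMSO.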

[4] = read-out: Pselectin, SELP (gene 6403); assay: BSK_4H_Pselectin: BioMAP Diversity Plus: 4H Assay for Pselectin Biomarker Activity (AID 2283026); conditions: primary human endothelial cells (HUVEC); actives raise or lower the signal
Method in brief: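 ELISA read-out of P-selectin on human umbilical vein endothelium after 24 h of dosing. Values derive from bidirectional fitting relative to DMSO. Parallel SRB protein staining flagged overt cytotoxicity.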

[5] = BSK_BE3C_SRB: Viability Assessment in the BioMAP Diversity Plus: BE3C Assay (AID 2283028); conditions: primary human bronchial epithelial cells
Method in brief: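 Overt cytotoxicity was assessed as total protein in confluent human primary bronchial epithelial cultures 24 h after chemical addition, using 0.1% sulforhodamine B staining read at 560 nm.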

[6] = read-out: Thrombomodulin, THBD (gene 7056); assay: BSK_3C_Thrombomodulin: BioMAP Diversity Plus: 3C Assay for Thrombomodulin Biomarker Activity (AID 2283029); conditions: primary human endothelial cells (HUVEC); actives raise or lower the signal
Method in brief: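 Read-out is ELISA of thrombomodulin on human umbilical vein endothelium 24 h after chemical dosing. Gain or loss of signal is scored relative to DMSO. Overt cytotoxicity is checked in parallel cultures by sulforhodamine B staining.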

[7] = read-out: Vascular endothelial growth factor receptor 2 (Homo sapiens) (UniProt P35968); assay: BSK_4H_VEGFRII: BioMAP Diversity Plus: 4H Assay for Vascular endothelial growth factor receptor 2 (VEGFR2) Biomarker Activity (AID 2283031); conditions: primary human endothelial cells (HUVEC); actives raise or lower the signal
Method in brief: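 VEGFRII levels on human vascular endothelial primary cells were determined by ELISA at 24 hours post-dosing, with gain- or loss-of-signal fitted against DMSO controls.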

[8] = read-out: Human Leukocyte Antigen - DR isotype (HLADR), HLA-DRA (gene 3122); assay: BSK_BE3C_HLADR: BioMAP Diversity Plus: BE3C Assay for Human Leukocyte Antigen - DR isotype (HLADR) Biomarker Activity (AID 2283032); conditions: primary human bronchial epithelial cells; actives raise or lower the signal
Method in brief: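 ELISA read-out of HLA-DR on human lung bronchial epithelial primary cells, measured 24 h post-dosing. Both increases and decreases were scored relative to DMSO vehicle.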

[9] = read-out: Vascular cell adhesion molecule 1 (VCAM1), VCAM1 (gene 7412); assay: BSK_4H_VCAM1: BioMAP Diversity Plus: 4H Assay for Vascular cell adhesion molecule 1 (VCAM1) Biomarker Activity (AID 2283033); conditions: primary human endothelial cells (HUVEC); actives raise or lower the signal;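 also: cell-surface VCAM-1 protein measured by ELISA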
Method in brief: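 ELISA read-out of VCAM-1 on human umbilical vein endothelium 24 hours after chemical dosing; gain or loss of signal was fitted relative to DMSO, with sulforhodamine B staining of parallel cultures flagging overt cytotoxicity.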

[10] = read-out: Interferon-gamma inducible Protein 10 (IP10), CXCL10 (gene 3627); assay: BSK_BE3C_IP10: BioMAP Diversity Plus: BE3C Assay for Interferon-gamma inducible Protein 10 (IP10) Biomarker Activity (AID 2283034); conditions: primary human bronchial epithelial cells; actives raise or lower the signal
Method in brief: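 Chemical is dosed onto human lung bronchial epithelial primary cells, cultures are incubated 24 h, and IP-10 is then quantified by ELISA. Gain or loss of signal is fitted in both directions relative to DMSO.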

[11] = read-out: Monokine induced gamma interferon (MIG), CXCL9 (gene 4283); assay: BSK_BE3C_MIG: BioMAP Diversity Plus: BE3C Assay for Monokine induced gamma interferon (MIG) Biomarker Activity (AID 2283035); conditions: primary human bronchial epithelial cells; actives raise or lower the signal;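 also: MIG protein measured by ELISA in BE3C cultures after 24 h of dosing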
Method in brief: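 ELISA read-out of MIG in human lung bronchial epithelial primary cultures, 24 h post-dosing. Bidirectional curve fit vs DMSO baseline.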

[12] = read-out: Transforming growth factor beta 1 (TGFb1), TGFB1 (gene 7040); assay: BSK_BE3C_TGFb1: BioMAP Diversity Plus: BE3C Assay for Transforming growth factor beta 1 (TGFb1) Biomarker Activity (AID 2283036;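 also: TGF-b1 protein level measured by ELISA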); conditions: primary human bronchial epithelial cells; actives raise or lower the signal
Method in brief: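 Primary human lung bronchial epithelial cells; compound exposure 24 h; TGF-b1 by ELISA; bidirectional fit, DMSO baseline. Parallel SRB total-protein staining for cytotoxicity.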

[13] = read-out: Plasminogen activator inhibitor-1 (PAI1), SERPINE1 (gene 5054); assay: BSK_BE3C_PAI1: BioMAP Diversity Plus: BE3C Assay for Plasminogen activator inhibitor-1 (PAI1) Biomarker Activity (AID 2283037); conditions: primary human bronchial epithelial cells; actives raise or lower the signal
Method in brief: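 Primary human lung bronchial epithelial cells; chemical dosing; 24 h; PAI-1 measured by ELISA; bidirectional fit referenced to DMSO as negative control.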

[14] = read-out: urokinase plasminogen activator (uPA), PLAU (gene 5328); assay: BSK_BE3C_uPA: BioMAP Diversity Plus: BE3C Assay for urokinase plasminogen activator (uPA) Biomarker Activity (AID 2283038); conditions: primary human bronchial epithelial cells; actives raise or lower the signal;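 also: uPA protein level quantified by ELISA in cell cultures; uPA read one day after compound addition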
Method in brief: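 Measured by ELISA: uPA from human primary bronchial epithelial cells 24 h after chemical treatment. Values derive from bidirectional curve fitting with DMSO serving as negative control. Total protein by SRB staining in parallel wells flagged overt cytotoxicity.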

[15] = read-out: Urokinase-type plasminogen activator receptor (uPAR), PLAUR (gene 5329); assay: BSK_BE3C_uPAR: BioMAP Diversity Plus: BE3C Assay for Urokinase-type plasminogen activator receptor (uPAR) Biomarker Activity (AID 2283039); conditions: primary human bronchial epithelial cells; actives raise or lower the signal;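 also: uPAR protein level measured by ELISA on the cells; cells exposed to compound for one day before measurement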
Method in brief: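 Human bronchial epithelial primary cells; chemical exposure 24 h; uPAR by ELISA; bidirectional fit vs DMSO control.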

[16] = read-out: Interleukin-6 (IL6), IL6 (gene 3569); assay: BSK_CASM3C_IL6: BioMAP Diversity Plus: CASM3C Assay for Interleukin-6 (IL6) Biomarker Activity for (AID 2283040); conditions: primary human coronary artery smooth muscle cells; actives raise or lower the signal
[17] = read-out: Tissue plasminogen activator (tPA), PLAT (gene 5327); assay: BSK_BE3C_tPA: BioMAP Diversity Plus: BE3C Assay for Tissue plasminogen activator (tPA) Biomarker Activity (AID 2283041); conditions: primary human bronchial epithelial cells; actives raise or lower the signal;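 also: tPA level quantified by ELISA one day after compound addition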
Method in brief: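 Primary human lung bronchial epithelial cultures receive test chemical; after 24 h, tPA is quantified by ELISA, and gain or loss of signal is fitted bidirectionally relative to DMSO baseline.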

[18] = BSK_3C_Vis: BioMAP Diversity Plus: 3C Assay for Morphology Visualization (AID 2283025); conditions: primary human endothelial cells (HUVEC);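 also: fitted both ways so gain or loss versus DMSO counts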
Method in brief: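 Chemicals were added to primary human umbilical vein endothelium, cells were incubated 24 h, and morphology was then visualized by light microscopy. Gain or loss of signal was fitted bidirectionally relative to DMSO.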

[19] = BSK_4H_SRB: Viability Assessment in the BioMAP Diversity Plus: 4H Assay (AID 2283027); conditions: primary human endothelial cells (HUVEC);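 also: cells exposed to compound for 24 h before staining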
Method in brief: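 Human umbilical vein endothelial cells were dosed with chemical and, after 24 h, fixed with 10% TCA, stained with 0.1% sulforhodamine B, and read at 560 nm to give total protein as a cytotoxicity measure. Bidirectional fitting relative to DMSO control.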

[20] = read-out: Urokinase-type plasminogen activator receptor (uPAR), PLAUR (gene 5329); assay: BSK_4H_uPAR: BioMAP Diversity Plus: 4H Assay for Urokinase-type plasminogen activator receptor (uPAR) Biomarker Activity (AID 2283030); conditions: primary human endothelial cells (HUVEC); actives raise or lower the signal
Method in brief: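 Chemicals are dosed onto human vascular endothelial primary cells (umbilical vein). After 24 h, uPAR is read by ELISA. Gain or loss of signal is fitted relative to DMSO.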

O=c1[nH]cc(F)c(=O)[nH]1
outcome [1]: inactive
AC50 [2]: 20.4 µM (active)
outcome [3]: inactive
outcome [4]: inactive
outcome [5]: inactive
outcome [6]: inactive
outcome [7]: inactive
outcome [8]: inactive
outcome [9]: inactive
outcome [10]: inactive
outcome [11]: inactive
outcome [12]: inactive
outcome [13]: inactive
outcome [14]: inactive
outcome [15]: inactive
outcome [16]: inactive
outcome [17]: inactive

C=CCOC(=O)c1ccccc1C(=O)OCC=C
outcome [2]: inactive
outcome [3]: inactive
outcome [18]: inactive
outcome [4]: inactive
outcome [19]: inactive
outcome [5]: inactive
outcome [6]: inactive
outcome [20]: inactive
outcome [7]: inactive
outcome [8]: inactive
outcome [9]: inactive
outcome [10]: inactive
outcome [11]: inactive
outcome [12]: inactive
outcome [13]: inactive
outcome [14]: inactive
outcome [16]: inactive
outcome [17]: inactive

Cc1nc(C)nc(N2C[C@@H](C)N(c3ccnc([C@@H](C)O)n3)[C@@H](C)C2)n1
outcome [1]: inactive
outcome [2]: inactive
outcome [3]: inactive
outcome [4]: inactive
outcome [19]: inactive
outcome [5]: inactive
outcome [6]: inactive
outcome [20]: inactive
outcome [7]: inactive
outcome [8]: inactive
outcome [9]: inactive
outcome [10]: inactive
outcome [11]: inactive
outcome [13]: inactive
outcome [14]: inactive
outcome [15]: inactive
outcome [16]: inactive
outcome [17]: inactive

c1cc(-c2ccncc2)ccn1
outcome [1]: inactive
outcome [2]: inactive
outcome [3]: inactive
outcome [4]: inactive
outcome [5]: inactive
outcome [6]: inactive
outcome [20]: inactive
outcome [7]: inactive
outcome [8]: inactive
outcome [9]: inactive
outcome [10]: inactive
outcome [11]: inactive
outcome [12]: inactive
outcome [13]: inactive
outcome [14]: inactive
outcome [15]: inactive
outcome [16]: inactive
outcome [17]: inactive

CCCCCCCCCCC
outcome [2]: inactive
outcome [3]: inactive
outcome [18]: inactive
outcome [4]: inactive
outcome [19]: inactive
outcome [5]: inactive
outcome [6]: inactive
outcome [20]: inactive
outcome [7]: inactive
outcome [8]: inactive
outcome [9]: inactive
outcome [10]: inactive
outcome [11]: inactive
outcome [13]: inactive
outcome [14]: inactive
outcome [15]: inactive
outcome [16]: inactive
outcome [17]: inactive

COc1ccc(C)cc1N
outcome [1]: inactive
outcome [2]: inactive
outcome [3]: inactive
outcome [4]: inactive
outcome [5]: inactive
outcome [6]: inactive
outcome [20]: inactive
outcome [7]: inactive
outcome [8]: inactive
outcome [9]: inactive
outcome [10]: inactive
outcome [11]: inactive
outcome [12]: inactive
outcome [13]: inactive
outcome [14]: inactive
outcome [16]: inactive
outcome [17]: inactive

C[Si]1(C)O[Si](C)(C)O[Si](C)(C)O[Si](C)(C)O1
outcome [2]: inactive
outcome [3]: inactive
outcome [18]: inactive
outcome [4]: inactive
outcome [19]: inactive
outcome [5]: inactive
outcome [6]: inactive
outcome [20]: inactive
outcome [7]: inactive
outcome [8]: inactive
outcome [9]: inactive
outcome [10]: inactive
outcome [11]: inactive
outcome [12]: inactive
outcome [13]: inactive
outcome [14]: inactive
outcome [15]: inactive
outcome [16]: inactive
outcome [17]: inactive
